Experimental data as given in the supplement of paper PMC11732987, “Enantioselective OTUD7B fragment discovery through chemoproteomics screening and high-throughput optimisation” (Communications Chemistry, 2025).

Legend:
Experiment in all cases: log2 ratio of Biotin-Ahx-Ub-VS probe labelling (fragment/DMSO); higher = less target engagement (more negative = stronger competition), active = hit call of the paper (q ≤ 0.05, log2 ratio ≤ -1)
Details in all cases: compound concentration: 200 uM; treatment time: 3 h
USP19 = molecular target: T1, USP19 (UniProt O94966)
T1 sequence (whole entry): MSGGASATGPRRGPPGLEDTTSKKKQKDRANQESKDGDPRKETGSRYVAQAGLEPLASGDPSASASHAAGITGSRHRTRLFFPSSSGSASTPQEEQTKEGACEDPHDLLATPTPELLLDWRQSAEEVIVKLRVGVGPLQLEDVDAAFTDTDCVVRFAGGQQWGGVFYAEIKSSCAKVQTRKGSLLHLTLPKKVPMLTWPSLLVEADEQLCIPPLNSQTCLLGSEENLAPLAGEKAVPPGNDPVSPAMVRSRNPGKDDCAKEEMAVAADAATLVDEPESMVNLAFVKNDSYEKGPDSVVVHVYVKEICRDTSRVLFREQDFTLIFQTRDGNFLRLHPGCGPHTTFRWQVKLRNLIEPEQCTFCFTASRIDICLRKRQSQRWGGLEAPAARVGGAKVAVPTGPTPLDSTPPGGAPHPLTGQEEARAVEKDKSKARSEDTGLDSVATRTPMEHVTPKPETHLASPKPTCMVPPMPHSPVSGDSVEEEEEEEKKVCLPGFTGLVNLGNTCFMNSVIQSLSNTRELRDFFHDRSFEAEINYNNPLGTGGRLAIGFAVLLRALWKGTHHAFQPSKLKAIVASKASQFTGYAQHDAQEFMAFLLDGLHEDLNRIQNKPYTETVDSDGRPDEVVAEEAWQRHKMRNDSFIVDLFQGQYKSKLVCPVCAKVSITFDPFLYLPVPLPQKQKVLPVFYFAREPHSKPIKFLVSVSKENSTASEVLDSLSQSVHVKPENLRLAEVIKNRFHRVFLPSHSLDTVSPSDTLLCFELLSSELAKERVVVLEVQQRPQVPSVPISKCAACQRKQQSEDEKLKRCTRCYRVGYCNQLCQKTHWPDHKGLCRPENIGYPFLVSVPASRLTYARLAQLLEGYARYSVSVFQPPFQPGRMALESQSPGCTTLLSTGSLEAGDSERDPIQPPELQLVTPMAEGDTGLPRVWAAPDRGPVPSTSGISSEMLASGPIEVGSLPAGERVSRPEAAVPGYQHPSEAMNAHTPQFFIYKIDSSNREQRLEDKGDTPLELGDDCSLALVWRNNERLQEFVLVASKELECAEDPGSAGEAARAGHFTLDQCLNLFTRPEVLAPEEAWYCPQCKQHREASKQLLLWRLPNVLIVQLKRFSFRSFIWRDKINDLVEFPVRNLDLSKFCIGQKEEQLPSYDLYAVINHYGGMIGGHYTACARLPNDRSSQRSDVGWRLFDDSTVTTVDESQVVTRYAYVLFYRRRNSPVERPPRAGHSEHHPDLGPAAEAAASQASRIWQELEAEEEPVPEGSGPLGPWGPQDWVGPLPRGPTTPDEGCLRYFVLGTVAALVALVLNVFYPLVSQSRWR
Procedure, shortened: (§1)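 Global-median-normalised Spectronaut label-free quantities were compared by unpaired t-test, and values are average log2 ratios of fragment over vehicle. Only proteins with ≥2 unique peptides were used. HEK293T lysate (495 µg per sample) was treated in triplicate with fragment at 200 µM or vehicle for 3 h and then with Biotin-Ahx-Ub-VS at 0.5 µM final for 1 h. Labelled DUBs were then NeutrAvidin-enriched, digested with LysC and trypsin, and run by diaPASEF LC-MS/MS.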

USP22 = molecular target: T2, USP22 (UniProt Q9UPT9)
T2 sequence (whole entry): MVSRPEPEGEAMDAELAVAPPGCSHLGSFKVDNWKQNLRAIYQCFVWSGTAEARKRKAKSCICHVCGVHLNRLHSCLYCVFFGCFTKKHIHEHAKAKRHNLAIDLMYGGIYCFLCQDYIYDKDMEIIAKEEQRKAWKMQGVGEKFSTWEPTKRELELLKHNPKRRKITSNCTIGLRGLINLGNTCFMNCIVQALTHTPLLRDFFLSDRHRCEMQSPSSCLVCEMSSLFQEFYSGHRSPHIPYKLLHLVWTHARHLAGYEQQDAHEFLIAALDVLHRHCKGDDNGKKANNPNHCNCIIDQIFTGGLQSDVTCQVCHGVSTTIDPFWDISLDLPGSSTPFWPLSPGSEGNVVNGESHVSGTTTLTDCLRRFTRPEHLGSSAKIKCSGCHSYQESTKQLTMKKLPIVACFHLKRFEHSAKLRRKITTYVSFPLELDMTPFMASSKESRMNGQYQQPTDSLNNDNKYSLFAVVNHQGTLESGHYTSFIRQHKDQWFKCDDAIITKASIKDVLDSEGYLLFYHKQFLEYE
Procedure, shortened: as §1

USP24 = USP24 (UniProt Q9UPU5)
Procedure, shortened: as §1

USP25 = molecular target: T3, USP25 (UniProt Q9UHP3)
T3 sequence (whole entry): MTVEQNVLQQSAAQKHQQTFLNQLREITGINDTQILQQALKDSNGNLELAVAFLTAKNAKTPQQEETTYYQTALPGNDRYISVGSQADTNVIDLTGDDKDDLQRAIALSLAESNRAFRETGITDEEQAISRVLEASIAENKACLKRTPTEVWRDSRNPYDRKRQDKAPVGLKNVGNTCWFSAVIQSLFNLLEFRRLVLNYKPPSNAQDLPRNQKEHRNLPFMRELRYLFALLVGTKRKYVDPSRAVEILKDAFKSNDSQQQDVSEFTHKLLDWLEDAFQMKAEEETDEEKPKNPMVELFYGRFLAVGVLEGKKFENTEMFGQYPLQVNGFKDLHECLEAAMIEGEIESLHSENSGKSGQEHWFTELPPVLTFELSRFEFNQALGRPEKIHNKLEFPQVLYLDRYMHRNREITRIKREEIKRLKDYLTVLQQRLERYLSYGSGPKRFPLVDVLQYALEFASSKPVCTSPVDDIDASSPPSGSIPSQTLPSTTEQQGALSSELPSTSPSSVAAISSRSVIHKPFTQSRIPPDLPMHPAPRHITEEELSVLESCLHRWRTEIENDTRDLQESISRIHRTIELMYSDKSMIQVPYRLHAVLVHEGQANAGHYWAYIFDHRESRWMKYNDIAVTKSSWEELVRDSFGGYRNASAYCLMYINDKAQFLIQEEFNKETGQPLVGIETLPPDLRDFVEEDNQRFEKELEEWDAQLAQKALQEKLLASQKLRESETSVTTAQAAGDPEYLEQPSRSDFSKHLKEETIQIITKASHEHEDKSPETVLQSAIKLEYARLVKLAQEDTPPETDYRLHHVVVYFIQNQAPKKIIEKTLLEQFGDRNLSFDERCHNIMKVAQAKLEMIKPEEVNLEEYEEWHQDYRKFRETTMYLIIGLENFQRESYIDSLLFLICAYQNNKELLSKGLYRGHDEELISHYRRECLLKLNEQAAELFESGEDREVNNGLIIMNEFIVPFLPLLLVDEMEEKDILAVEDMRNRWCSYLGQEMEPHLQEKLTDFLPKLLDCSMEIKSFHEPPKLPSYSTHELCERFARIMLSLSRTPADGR
Procedure, shortened: as §1

USP28 = molecular target: T4, USP28 (UniProt Q96RU2)
T4 sequence (whole entry): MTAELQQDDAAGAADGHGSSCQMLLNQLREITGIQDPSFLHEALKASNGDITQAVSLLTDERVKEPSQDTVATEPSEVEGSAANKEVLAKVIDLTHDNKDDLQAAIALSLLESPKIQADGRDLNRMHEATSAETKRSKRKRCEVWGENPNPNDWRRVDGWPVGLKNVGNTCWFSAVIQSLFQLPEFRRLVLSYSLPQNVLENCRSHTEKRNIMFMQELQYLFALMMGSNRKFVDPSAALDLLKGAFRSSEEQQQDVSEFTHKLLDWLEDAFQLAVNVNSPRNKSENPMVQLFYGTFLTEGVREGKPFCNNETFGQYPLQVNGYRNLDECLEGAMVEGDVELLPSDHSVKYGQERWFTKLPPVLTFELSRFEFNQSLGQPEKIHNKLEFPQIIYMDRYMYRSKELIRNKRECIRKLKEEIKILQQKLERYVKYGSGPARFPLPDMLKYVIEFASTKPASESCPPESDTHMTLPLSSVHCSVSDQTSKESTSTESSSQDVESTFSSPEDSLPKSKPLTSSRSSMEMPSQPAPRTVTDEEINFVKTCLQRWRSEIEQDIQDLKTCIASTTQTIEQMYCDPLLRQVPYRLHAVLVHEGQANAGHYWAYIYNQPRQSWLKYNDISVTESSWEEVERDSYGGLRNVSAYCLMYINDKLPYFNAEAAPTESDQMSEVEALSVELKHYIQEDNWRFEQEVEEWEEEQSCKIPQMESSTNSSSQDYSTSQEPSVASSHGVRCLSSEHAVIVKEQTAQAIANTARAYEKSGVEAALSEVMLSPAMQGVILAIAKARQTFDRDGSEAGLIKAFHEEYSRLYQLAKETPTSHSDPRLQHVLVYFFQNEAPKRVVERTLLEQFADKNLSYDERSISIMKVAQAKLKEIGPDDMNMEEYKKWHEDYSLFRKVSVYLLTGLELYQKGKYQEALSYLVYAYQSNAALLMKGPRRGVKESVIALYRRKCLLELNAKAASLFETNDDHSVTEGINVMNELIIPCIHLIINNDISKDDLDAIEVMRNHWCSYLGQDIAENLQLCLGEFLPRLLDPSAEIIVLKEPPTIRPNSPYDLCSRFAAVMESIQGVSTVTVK
Procedure, shortened: as §1

Measured: log2 ratio of Biotin-Ahx-Ub-VS probe labelling

Chain of USP24 (Q9UPU5 whole entry): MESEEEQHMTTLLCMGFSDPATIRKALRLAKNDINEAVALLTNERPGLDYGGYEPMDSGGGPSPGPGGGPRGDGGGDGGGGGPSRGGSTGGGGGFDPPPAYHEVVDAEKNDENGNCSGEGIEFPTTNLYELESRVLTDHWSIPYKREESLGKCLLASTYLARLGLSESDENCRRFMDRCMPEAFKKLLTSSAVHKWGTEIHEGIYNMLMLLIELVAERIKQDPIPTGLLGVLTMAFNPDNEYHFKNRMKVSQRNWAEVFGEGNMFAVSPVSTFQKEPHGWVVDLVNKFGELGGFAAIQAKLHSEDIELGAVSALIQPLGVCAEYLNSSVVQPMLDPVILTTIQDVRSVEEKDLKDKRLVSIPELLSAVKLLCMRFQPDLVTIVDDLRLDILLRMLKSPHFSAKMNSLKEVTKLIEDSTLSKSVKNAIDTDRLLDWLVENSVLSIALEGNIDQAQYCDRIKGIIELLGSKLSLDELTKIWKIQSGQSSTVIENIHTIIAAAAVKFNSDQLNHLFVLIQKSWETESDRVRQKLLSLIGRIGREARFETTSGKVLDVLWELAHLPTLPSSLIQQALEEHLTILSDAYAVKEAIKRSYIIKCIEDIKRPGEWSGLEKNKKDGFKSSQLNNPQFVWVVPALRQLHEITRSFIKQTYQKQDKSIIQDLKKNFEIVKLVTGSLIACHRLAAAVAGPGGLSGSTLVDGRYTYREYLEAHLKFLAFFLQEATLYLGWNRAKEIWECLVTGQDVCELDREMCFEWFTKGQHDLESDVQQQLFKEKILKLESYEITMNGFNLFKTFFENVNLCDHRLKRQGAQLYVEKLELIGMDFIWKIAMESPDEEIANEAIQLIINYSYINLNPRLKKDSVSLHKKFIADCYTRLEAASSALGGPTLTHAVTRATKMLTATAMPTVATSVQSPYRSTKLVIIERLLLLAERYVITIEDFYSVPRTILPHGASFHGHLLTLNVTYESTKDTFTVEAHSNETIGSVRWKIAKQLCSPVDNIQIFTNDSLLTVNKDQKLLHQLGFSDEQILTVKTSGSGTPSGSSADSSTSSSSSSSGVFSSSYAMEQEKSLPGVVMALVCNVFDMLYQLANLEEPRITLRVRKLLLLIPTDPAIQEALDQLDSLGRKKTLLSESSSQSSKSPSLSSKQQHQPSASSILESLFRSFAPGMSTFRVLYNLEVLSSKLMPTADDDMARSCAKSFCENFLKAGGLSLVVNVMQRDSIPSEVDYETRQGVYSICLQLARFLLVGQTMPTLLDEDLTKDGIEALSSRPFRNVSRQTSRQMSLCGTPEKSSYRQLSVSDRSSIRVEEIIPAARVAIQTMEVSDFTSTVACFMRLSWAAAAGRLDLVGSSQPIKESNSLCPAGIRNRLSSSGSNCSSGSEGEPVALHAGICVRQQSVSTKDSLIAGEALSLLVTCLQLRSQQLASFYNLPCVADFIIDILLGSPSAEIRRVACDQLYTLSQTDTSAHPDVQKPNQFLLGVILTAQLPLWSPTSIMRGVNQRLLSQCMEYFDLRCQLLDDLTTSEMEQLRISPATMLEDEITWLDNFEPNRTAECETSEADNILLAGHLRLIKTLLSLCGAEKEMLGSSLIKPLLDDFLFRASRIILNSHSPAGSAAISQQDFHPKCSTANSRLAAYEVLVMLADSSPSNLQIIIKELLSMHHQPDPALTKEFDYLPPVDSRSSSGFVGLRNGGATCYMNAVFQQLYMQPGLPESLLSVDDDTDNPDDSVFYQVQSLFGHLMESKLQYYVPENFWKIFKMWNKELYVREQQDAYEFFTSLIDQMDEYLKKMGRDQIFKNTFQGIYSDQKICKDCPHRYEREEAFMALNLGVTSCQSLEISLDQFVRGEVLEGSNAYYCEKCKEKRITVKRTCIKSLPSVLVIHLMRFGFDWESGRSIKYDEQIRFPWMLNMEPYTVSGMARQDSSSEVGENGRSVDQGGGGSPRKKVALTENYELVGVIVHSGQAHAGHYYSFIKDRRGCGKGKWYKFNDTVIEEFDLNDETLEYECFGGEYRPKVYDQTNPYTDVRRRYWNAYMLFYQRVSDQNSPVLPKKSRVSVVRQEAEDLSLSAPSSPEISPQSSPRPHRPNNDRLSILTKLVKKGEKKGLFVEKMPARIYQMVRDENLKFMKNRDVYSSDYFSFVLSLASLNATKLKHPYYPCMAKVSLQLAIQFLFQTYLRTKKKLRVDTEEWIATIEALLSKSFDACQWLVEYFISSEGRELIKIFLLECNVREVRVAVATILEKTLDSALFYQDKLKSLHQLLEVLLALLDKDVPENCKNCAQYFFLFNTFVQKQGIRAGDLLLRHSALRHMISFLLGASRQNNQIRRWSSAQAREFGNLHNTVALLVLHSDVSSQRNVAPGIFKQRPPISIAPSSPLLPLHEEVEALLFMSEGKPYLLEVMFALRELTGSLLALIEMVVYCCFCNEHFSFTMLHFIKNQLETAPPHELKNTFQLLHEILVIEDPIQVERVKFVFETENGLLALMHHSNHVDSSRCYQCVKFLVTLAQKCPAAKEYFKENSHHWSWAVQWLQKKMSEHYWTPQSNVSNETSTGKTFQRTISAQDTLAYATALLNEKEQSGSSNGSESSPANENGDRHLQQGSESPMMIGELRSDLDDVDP

O=C(CCl)N1CCCN(C(=O)c2ccc(Cl)cc2)CC1
inactive: USP19 -0.449 | USP22 -0.095 | USP24 -0.433 | USP25 -0.628 | USP28 -0.618
